The values that follow come from PubChem BioAssay AID2289 (National Center for Advancing Translational Sciences (NCATS), 2010).

The campaign covered roughly 340,000 compounds. About 3,300 (0.97%) were called active. Roughly 9% stayed inconclusive and do not appear here. Calls come from the whole dose curve; as a rule, active = well fitted inhibition curve with a large enough effect; inconclusive = small, poorly fitted or top-dose-only effect, or effect the other way; inactive = flat fitted curve, though single readings scatter. The list shows a part of the results.
Potency is the fitted concentration of half-maximal effect.

The assay can be described thus: qHTS Assay for Modulators of miRNAs and/or Inhibitors of miR-21. Note: nearly all actives have a fitted effect of over 55% in size. Conditions: HeLa miR-21-FLuc reporter, luciferase luminescence, 48 h; actives lower the signal. An excerpt: MLSCN Grant: 1 R21 NS059478-01 Assay Provider: Qihong Huang, The Wistar Institute NCGC Assay Overview: MicroRNAs (miRNAs) are endogenously encoded small (~20-25 nucleotides), nonprotein-coding RNAs that are involved in post-transcriptional repression of target messenger RNAs (mRNAs) (Le and Hannon, 2004). Estimated to be involved in the regulation of 30% of all protein-coding mRNAs (Filipowicz et al., 2008), miRNAs play a significant role in many biological processes including cellular differentiation and tissue development (Ghildiyal and Zamore, 2009).
NCGC Assay Protocol Summary: Reagents: HeLa cells stably expressing firefly luciferase (FLuc) under the control of a CMV promoter (upstream) and a miR-21 binding sequence directly downstream of the gene. These cells endogenously express miR-21. Control compounds used were compound C3 (provided by collaborator), N6-phenyladenosine (MP Biomedicals, 0215379625), and DMSO. Assay Summary: 6uL of HeLa miR-21-FLuc cells in assay buffer (DMEM, Invitrogen #21063-029; 10% FBS, HyClone #SH30071.03) were dispensed at 2000cells/well (3.3 x 10^5 cells/mL) into Greiner solid-white TC-treated 1536-well plates using a Multidrop Combi (Thermo Fisher Scientific). Plates were incubated for one hour at 37 degree Celsius, 95% humidity, 5% CO2. These assay plates were then treated with 23nL of compound or DMSO using a Kalypsys pin tool, which allows for delivery of a 24-point titration of each compound to the assay plate, with a final compound concentration ranging from approximately 40uM to 5pM. Assay plates were then incubated for 48 hours. After incubation, plates were allowed to come to RT for one hour prior to delivery of 3uL of 3X luciferase detection reagent. After a 15 minute incubation to allow for cell lysis, luciferase activity was measured using a ViewLux CCD imager (PerkinElmer), with an average exposure time of 2-12 seconds. Keywords: NIH Roadmap, MLPCN, MLSMR, qHTS, miR-21, microRNA, firefly luciferase, FLuc.
With `O=C(O)c1cccc(N/N=C/C2=C(Cl)c3cc(Cl)ccc3SC2)c1`, the Potency was 0.261 µM (active).
To `COc1ccc2c(CC(=O)N3CCc4ccccc43)coc2c1` belongs 2.93 µM (active).
To `CN(/N=C/c1ccc2c(c1)OCO2)c1ccccc1` belongs 6.56 µM (active); to `CCc1ccc(-n2nnc(-c3nc(-c4ccccc4)no3)c2C)cc1`, 1.17 µM (active); to `CCC(CC)C(=O)Nc1nnc(S(=O)(=O)N2c3ccccc3CC2C)s1` (configuration not stated), 2.61 µM (active).
The result for `COc1ccc2cc(-c3ccn[nH]3)ccc2c1` reads 0.927 µM (active).
Regarding `CCc1ccc(C(=O)NC(=S)Nc2ccc3c(c2)OCCO3)cc1`, the Potency was 2.07 µM (active).
With `CCOC(=O)c1cnc(-c2ccccc2)nc1N(C)C`, the Potency is 7.36 µM (active).
In the case of `COc1ccc(-c2nnc(-c3ccc(C)cc3)o2)cc1`, the Potency was 2.07 µM (active).
The result for `CCOc1ccc(NC(=O)c2csc3c2CCCC3)cc1` reads 2.07 µM (active); that for `Fc1ccc(OCc2nnc(-c3ccccc3Br)o2)c(Cl)c1`, 13.1 µM (active); that for `COc1cc(OC)cc(C(=O)O/N=C(\N)c2ccccn2)c1`, 1.65 µM (active).
To `COc1cc2c(cc1NC(=O)c1ccc3c(c1)OCO3)oc1ccccc12` belongs 7.36 µM (active); to `CC1CCCCN1c1nc(-c2ccc(C(C)(C)C)cc2)nc2ccccc12` (configuration not stated), 0.585 µM (active).
For `CCOc1cccc2c1OC1(CCCCC1)N1N=C(c3cccnc3)CC21` (configuration not stated), the Potency is 16.5 µM (active).
In the case of `C/C(=N\Nc1ccc([N+](=O)[O-])cc1)c1ccco1`, the Potency is 3.69 µM (active).
The result for `COC(=O)c1ccc(N2OC3(C)C=CC2CC3)cc1` (configuration not stated) reads 13.1 µM (active); that for `C=CCNC(=O)c1cc(-c2ccccc2O)on1`, 16.5 µM (active); that for `Clc1ccc2nc(CSCc3ccccc3)cn2c1`, 2.93 µM (active).
Consider `O=C(COc1ccc(Cl)cc1Cl)NCc1ccco1`, for which the Potency is 16.5 µM (active).
As to `COc1cccc(/C=C(/CC(=O)Nc2ccc(N3CCOCC3)cc2)c2nc3ccccc3s2)c1`, the Potency is 16.5 µM (active).
Turning to `Cc1nn2c(N)c(C#N)cnc2c1-c1ccccc1`, the Potency is 16.5 µM (active).
`Cc1ccc(-c2ccc(/C=N/O)o2)cc1[N+](=O)[O-]`: the Potency is 16.5 µM (active).
As for `O=C(Nc1ccc(F)cc1)c1c(Cl)nc2ccccn12`, the Potency is 16.5 µM (active).
The result for `Cc1cccn2c1nc(=S)n2C(=O)c1ccco1` reads 1.04 µM (active); that for `C1=Nc2ccccc2CN1c1ccccc1`, 5.85 µM (active); that for `CC(=O)c1ccc(NC(=O)CSc2nnc(NC(=O)Nc3ccccc3)s2)cc1`, 7.36 µM (active).
To `CCS(=O)(=O)c1ccc2oc(Nc3ccccc3Cl)nc2c1` belongs 1.85 µM (active); to `O=C(CCSc1ccccc1Cl)Nc1cccc([N+](=O)[O-])c1`, 11.7 µM (active); to `O=C(O)c1cccc(N/N=C/c2ccc(-c3ccccc3)cc2)c1`, 0.147 µM (active).
To `Cc1c(Br)c(C(=O)N2CCc3ccccc32)nn1C` belongs 5.21 µM (active); to `COc1ccc(Nc2nc(N)nc(SCc3nnc(C)s3)n2)cc1`, 14.7 µM (active).
For the compound `COc1ccc(C(=O)Cc2ccc(F)cc2)c(OC)c1`, the Potency is 13.1 µM (active).
To `Cc1ccc2scc(N3CCCC(C)C3)c(=O)c2c1` (configuration not stated) belongs 6.56 µM (active); to `O=C(NC(=S)Nc1cnc2ccccc2c1)c1ccccc1`, 0.585 µM (active).
Turning to `Cn1cccc1C(=O)N/N=C/c1c(Cl)cccc1Cl`, the Potency was 2.07 µM (active).
As to `COc1cc(OC)cc(C(=O)NCC(=O)OCc2nc3ccccc3s2)c1`, the Potency was 0.464 µM (active).
To `CC1(C)C=Cc2cc3ccc(=O)oc3cc2O1` belongs 13.1 µM (active); to `Nc1ccc(C(=O)OCc2nc3ccccc3s2)cc1`, 16.5 µM (active); to `Cc1cc(N(C)C)ccc1N=Nc1ccc2ncccc2c1`, 1.65 µM (active).
To `CCCOC(=O)c1c(N)sc(C(=O)OCC)c1C` belongs 14.7 µM (active).
As to `O=C(Nc1ccccc1)OCc1cc(-c2ccccc2Cl)on1`, the Potency is 11.7 µM (active).
`CCn1c(=NC(=O)c2ccc3c(c2)OCCO3)sc2c(C)ccc(OC)c21`: the Potency was 1.31 µM (active).
For the compound `COc1cc(/C=N/N(C)c2ccccc2)ccc1O`, the Potency was 2.61 µM (active).
In the case of `COc1cccc(N2CCN(C(=O)c3ccc4nc(N5CCC(C)CC5)sc4c3)CC2)c1`, the Potency is 1.47 µM (active).
The result for `CCCCNC(=O)c1cc(-c2ccc(F)cc2)on1` reads 3.29 µM (active).
To `Cc1nn(-c2cccc(C(F)(F)F)c2)c(Cl)c1/C=N/Nc1cccc(C(=O)O)c1` belongs 0.104 µM (active).
To `CC(C)(C)NC(=O)NC(=O)COc1ccc(Br)cc1Br` belongs 0.585 µM (active).
Take `COc1cccc(-c2nc(=S)c3c(o2)CCCC3)c1`: the Potency is 1.85 µM (active).
As for `Cc1cccc2nc(=S)n(C(=O)c3ccco3)n12`, the Potency was 0.521 µM (active).
To `CCCCNC(=O)N(C)c1nc2ccccc2s1` belongs 8.26 µM (active); to `COc1ccc(-c2cc(=Nc3c(C)n(C)n(-c4ccccc4)c3=O)c3ccccc3o2)cc1`, 4.14 µM (active); to `O=C(NCC1CCCO1)c1sc2ccccc2c1Cl` (configuration not stated), 3.29 µM (active).
Consider `Cc1cc(C(=O)N(C)C)sc1-c1ccccc1`, for which the Potency was 5.21 µM (active).
The result for `COc1ccc(/C=N/NC(=O)c2ccoc2C)cc1O` reads 6.56 µM (active); that for `C=CCSc1ncc(C(=O)OCC)c(N)n1`, 16.5 µM (active); that for `N=c1oc2ccccc2cc1C(=O)Nc1cccc(F)c1`, 0.165 µM (active).
In the case of `CCOc1ccc(Nc2nc(-c3cccnc3)cs2)cc1`, the Potency was 0.585 µM (active).
Consider `COc1ccc(-c2cc(C)nc3c(-c4ccccc4)cnn23)cc1`, for which the Potency is 0.233 µM (active).
To `O=C(/C=C\Nc1ccc2c(c1)OCO2)c1ccc2c(c1)OCO2` belongs 5.85 µM (active); to `O=[N+]([O-])c1ccccc1Nc1nc(-c2cccnc2)cs1`, 18.5 µM (active); to `O=C(Nc1ccccc1F)c1cc2nc(C(F)F)cc(C(F)F)n2n1`, 18.5 µM (active).
Regarding `COc1ccc(OCc2cc(C(=O)N3CCOCC3)no2)c(Cl)c1`, the Potency was 2.07 µM (active).
Consider `Cc1nn(-c2ccc(Br)cc2)c(=O)c2ccccc12`, for which the Potency is 2.93 µM (active).
The result for `CCSc1nnc(NC(=O)COc2ccccc2[N+](=O)[O-])s1` reads 3.69 µM (active).
The result for `c1ccc(-c2onc3cc4c(cc23)OCCO4)cc1` reads 2.07 µM (active).
Take `Cn1c(CCCOc2ccc(Cl)cc2Cl)n[nH]c1=S`: the Potency was 13.1 µM (active).
